TGFb inhibitor: blocks TGF-b signaling; HepG2 CAGA-GFP TGF-b/SMAD3 reporter, GFP fluorescence, 18 h; TGF-beta stimulated, 500 pg/mL final; Potency, µM (series often up to 46.1 µM), without a hit: at the highest dose activity, negative = inhibition, most hits filed as inhibitors; 410,000 compounds, 1.2% hits; AID 588855; note: % is set by controls: 0 for no effect and ±100 for the full control effect; nearly all actives have a fitted effect of over 65% in size
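Per well, imaged GFP fluorescence of HEPG2 CAGA-GFP cells gives the signal; cells get compound, then TGF-beta (500 pg/mL final), 18 h at 37 degrees C; %Activity versus -TGF-beta and +DMSO controls.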
TDP1 cell CPT: DT40-hTDP1 cell growth loss with CPT; chicken DT40 Tdp1-/-;hTDP1 cells + 20 nM CPT, ATP luminescence, 48 h; Potency, µM (titrated, usually from 46.2 µM), without a hit: top-dose activity change, negative = growth inhibition, hits mostly inhibitors; 420,000 compounds, 12% hits; AID 686979; note: % is set by controls: 0 for no effect and ±100 for the full control effect; nearly all actives have a fitted effect of over 55% in size
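Chicken DT40 Tdp1-/- cells complemented with human TDP1, 400 cells/well, exposed to compounds plus 20 nM camptothecin for at least 48 h at 37 C; viability read as ATP content by CellTiter-Glo luminescence.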
HepG2 viability: HepG2 cytotoxicity, counter-screen for TGF-b inhibitors; HepG2 CAGA-GFP viability, ATP luminescence, 18 h; Potency, µM (titrated, usually from 46.1 µM), without a hit: top-dose activity change, negative = cytotoxicity, usual class: cytotoxic; 410,000 compounds, 0.76% hits; AID 588856
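CellTiter-Glo luminescence gave cytotoxicity after 18 hours at 37 degrees C. The cells were HepG2 CAGA-GFP in 1% FBS DMEM, stimulated with 500 pg/mL TGF-beta after compound addition. %Activity was normalised to no-cell wells (complete cell-killing) and DMSO (no toxicity), and curves were fitted and classified.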
TDP1 cell noCPT: qHTS for Inhibitors of human tyrosyl-DNA phosphodiesterase 1 (TDP1): qHTS in cells in absence of CPT. DT40 Tdp1-/- hTDP1 cells, no CPT, ATP luminescence, 48 h. Potency, µM (titrated, usually from 46.2 µM), inactives show at the top dose activity change, negative = growth inhibition, hits mostly inhibitors. 420,000 compounds, 15% hits. AID 686978, 2013; note: % is set by controls: 0 for no effect and ±100 for the full control effect; nearly all actives have a fitted effect of over 55% in size
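Camptothecin absent (DMSO only). Human TDP1-complemented DT40 knockout cells, 400 cells/well, 37 °C for minimum 48 hr; ATP measured via CellTiter-Glo, 30 min dark incubation, luminescence.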
ATXN2 expr inh: ATXN2 expression inhibition | HEK-293 ATXN2-luciferase reporter, luminescence, 24 h | Potency, µM (doses to about 57 µM), without a hit: at the top dose activity change, negative = inhibition, usual class: inhibitors | 360,000 compounds, 0.72% hits | AID 1745845; note: % is set by controls: 0 for no effect and ±100 for the full control effect; nearly all actives have a fitted effect of over 55% in size
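qHTS (up to 57 uM final) was run with 24 h compound exposure of reporter cells at 37 °C. Each well was multiplexed: SteadyGlo luminescence measured ATXN2-luciferase expression after a fluorogenic Gly-Phe-AFC viability readout (25 uM final).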
ATXN viability: cell viability loss in ATXN counter-screen | S2 cells (HEK-293 line with an ATXN2-luciferase reporter) viability, CellTiter-Fluor protease fluorescence, 24 h | Potency, µM (highest dose often 56.7 µM), hits mostly cytotoxic | 400,000 compounds, 0.49% hits | AID 651635; note: nearly all actives have a fitted effect of over 40% in size
* marks the source's active call; other numbers are inactive results; i = inactive; ? = inconclusive; . = no result given; ! = not active in a repeat; [ ] = remark or other dose. This is a sample that favours compounds with a hit; in the whole collection about 17% have one here. Calls come from the whole dose curve; as a rule, active = well fitted curve in the direction sought with a large enough effect; inconclusive = small, poorly fitted or top-dose-only effect, or another doubt; inactive = no such curve, though single readings can be large; an effect the other way counts as inactive or inconclusive. Potency is the fitted concentration of half-maximal effect.

SMILES | TGFb inhibitor | TDP1 cell CPT | HepG2 viability | TDP1 cell noCPT | ATXN2 expr inh | ATXN viability
Cc1ccc(-c2cc(C(F)F)n3ncc(C(=O)Nc4ccc(S(=O)(=O)Nc5ccccc5C)cc4)c3n2)cc1 | 5% | -19% | 10% | -19% | -13% | i
COc1ccc2c(c1OC)C(=O)O[C@H]2C1c2c(cc3c(c2OC)OCO3)CCN1C (stereo not given in full) | . | 16µM*! | . | ? | . | .
C=CC[C@@H](Cc1ccc(F)cc1)C(=O)OC[C@@H]1CCCN1C(=O)[C@H](CC=C)CC(=O)N[C@H](CO)Cc1ccccc1 | ? | ? | -83% | 18µM* | ? | .
NC(=O)c1nc(Nc2ccccc2)sc1NC(=O)c1ccccc1Br | 8% | ? | -63% | 21µM* | . | .
COc1ccc(-c2csc(NC(=O)CS(=O)(=O)c3ccc(F)cc3)n2)cc1OC | 13% | ? | -49% | ? | -12% | i
COc1ccc2cc(C(c3nnnn3C3CCCC3)N3CCc4ccccc4C3)c(=O)[nH]c2c1 (stereo not given) | -25% | ? | -12% | 18µM* | 4% | i
C[C@H](CO)N1C[C@H](C)[C@@H](CN(C)Cc2ccc(C(=O)Nc3ccccc3N)cc2)Oc2c(NC(=O)C3CCCCC3)cccc2C1=O | -25% | 15µM* | -22% | 15µM* | ? | 20µM*
CCOc1cc(/C=N/NC(=O)c2ccc(N(C)S(=O)(=O)c3ccccc3)cc2)ccc1OC | 21% | ? | 2% | 21µM* | 2% | i
Cc1[nH]nc(N=CC2=C(O)CC(C)(C)CC2=O)c1-c1ccccc1 | -13% | ? | -10% | 16µM* | -4% | i
CC1CC1C(=O)N1CCN(S(=O)(=O)c2cc(C(F)(F)F)cc(C(F)(F)F)c2)CC1 (stereo not given) | 14µM* | 16µM* | -46% | ? | ? | i
Cc1ccc(CNC(=O)c2ccc([N+](=O)[O-])o2)cc1 | -18% | 16µM* | 14µM* | ? | 1% | ?
O=[N+]([O-])c1ccc(N2CCOCC2)cc1NC(c1ccccc1)c1ccccc1 | 3% | 16µM* | 10% | ? | -11% | i
COc1ccc(C2=NN(S(C)(=O)=O)C(c3ccc4nccnc4c3)C2)cc1 (stereo not given) | -11% | ? | -40% | -21% | 0% | i
COc1cc(OC)c(OC)cc1CNCCNC(=O)c1ccco1 | -3% | -13% | 1% | -26% | -14% | i
O=C(Nc1ccc(-n2nncc2-c2ccccc2)cc1)c1cccc(F)c1 | 17% | ? | 10% | ? | . | .
Cc1cc(C)c2c(CN3CCCCCCC3)cc(=O)oc2c1 | ? | ? | 2% | ? | 2% | i
Cc1ccc(CNC(=O)Cn2cc(S(=O)(=O)Cc3cccc(Cl)c3)c3ccccc32)cc1 | 0% | ? | -1% | ? | . | .
COc1ccccc1N1CCN(C(=O)CSc2nc3ccccc3c(=O)n2CC2CCCO2)CC1 (stereo not given) | 1% | ? | 1% | ? | 0% | i
CCC(=O)c1ccc(N2CCN(C(=O)c3cc([N+](=O)[O-])ccc3N3CCN(C)CC3)CC2)c(F)c1 | 0% | -29% | 2% | -11% | -4% | i
Cc1ccc(S(=O)(=O)NN=Cc2cc(Cl)ccc2O)cc1 | -1% | -15% | -4% | -30% | 12% | i
COc1ccc(Br)cc1CN1CCCC(C(=O)N2CCCCCC2)C1 (stereo not given) | ? | ? | -29% | 23µM* | -20% | i
Cc1ccc(C)c(CN2C(=O)c3ccccc3S(=O)(=O)c3ccc(C(=O)NCc4ccccc4)cc32)c1 | . | 20% | -10% | -17% | . | .
C[C@@H]1CN([C@H](C)CO)C(=O)CCCn2nncc2CO[C@H]1CN(C)C(=O)c1ccccc1 | 1% | -6% | 1% | ? | 4% | i
OC[C@@H](O)C(O)[C@H](O)CO | . | -5% | . | -5% | . | .
O=C(C1CCCN(Cc2ccccc2)C1)N1CCCCC1 (stereo not given) | -10% | 8% | 7% | 1% | 0% | i
SMILES | TGFb inhibitor | TDP1 cell CPT | HepG2 viability | TDP1 cell noCPT | ATXN2 expr inh | ATXN viability
Cc1ccccc1Cn1cnc2nc3c(cc2c1=O)CC(C)CC3 (stereo not given) | 12% | 16µM* | 4% | 2.6µM* | 18% | i
Cc1ccc2[nH]nc(C(=O)N3CCCC(C(=O)c4ccc(Cl)cc4)C3)c2c1 (stereo not given) | ? | ? | -16% | 16µM* | -9% | ?
C=CC[C@@H](Cc1ccc(F)cc1)C(=O)OC[C@@H]1CCCN1C(=O)[C@@H](CC=C)CC(=O)NCCO | 0% | -1% | 0% | -16% | -6% | i
C=C(C)CSc1nc2sc3c(c2c(=O)n1-c1ccc(C)cc1)CCN(C)C3 | -23% | 18µM* | -29% | 12µM* | -5% | i
O=C(NCCCN1CCOCC1)c1cnn(-c2ncc3c(n2)-c2ccccc2CC3)c1C1CC1 | . | -2%[9.04 µM] | . | -15% | . | i
O=C1NCCCCC1NS(=O)(=O)c1cccc(C(F)(F)F)c1 (stereo not given) | 11% | 2% | -4% | -14% | . | i
CCSc1ncc(Cl)c(C(=O)Nc2c(C(=O)c3ccc(C)c(F)c3)oc3ccccc23)n1 | 1% | -12% | -6% | -4% | 3% | i
COC(=O)c1[nH]nc(C(=O)OC(C)(C)C)c1-c1ccccc1 | ? | 16µM* | -10% | 13µM* | 18% | i
COc1ccc(OC)c(NC(=O)CN2CCc3ccccc3C2)c1 | -6% | ? | -13% | ? | 3% | i
CCC1=NN2C(=N)/C(=C\c3cccn3-c3c(C)cccc3C)C(=O)N=C2S1 | -7% | ? | -21% | 3.7µM* | -5% | i
O=C(C=C=Nc1ccccc1)C(=O)N=C=Cc1ccccc1 | ? | 1.8µM* | -55% | 4.6µM* | ? | 28µM*
O=C1N=C(N2CCOCC2)SC1=Cc1ccco1 | -2% | 4% | 1% | -19% | 9% | i
Cc1cc(C)nc(SCC(=O)NC2CCCCC2C)n1 (stereo not given) | 14% | 19% | 4% | -9% | -11% | i
Cn1cc([N+](=O)[O-])c(C(=O)N/N=C/c2ccc3c(c2)OCO3)n1 | -7% | 30% | -16% | 7% | . | i
Cc1c(C(=O)NCC2COCCO2)cnn1-c1ncc2c(n1)-c1ccccc1CC2 (stereo not given) | . | ? | . | ? | . | i
O=C(CC(c1ccccc1)c1ccccc1)Nc1ccc(Cl)cn1 | 8% | ? | 4% | 18µM* | -31% | i
Cc1ccccc1CNC(=O)C(=O)NCC1CCCN1S(=O)(=O)c1ccccc1 (stereo not given) | -16% | ? | 12% | ? | -5% | i
O=C(/C=C\c1ccc2c(c1)OCO2)Nc1c2c(nn1-c1ccc(Cl)cc1)CSC2 | -2% | ? | -22% | ? | -26% | i

Screening results from PubChem.
